# Results filed as inconclusive are left out. Entries that show only a call come without a potency. A number with no mark means an inactive call. Calls of active or inactive are those of the source. The call rests on the fitted dose curve; in most records, active means well fitted curve in the direction sought with a large enough effect; inconclusive means small, poorly fitted or top-dose-only effect, or another doubt; inactive means no such curve, though single readings can be large; an effect the other way counts as inactive or inconclusive.
# Key:
# [1] = tested on: Zika virus NS2B-NS3 protease; assay: Primary screen GU AMC qHTS for Zika virus inhibitors (AID 1347154); further: nearly all actives have a fitted effect of over 70% in size
# Summary of the method: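 Unlinked Zika NS2B hydrophilic domain–NS3 protease complex at 25 nM in 10 mM Tris-HCl pH 8.0, 0.01% Tween 20, with an AMC peptide substrate. Fluorescence change (340/450 nm) over 15 min at room temperature, normalized to controls, fitted to 4-parameter Hill.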
# [2] = biological target: Lysine-specific demethylase 5B (Homo sapiens) (UniProt Q9UGL1); assay: Optimization screen for KDM5B Histone Demethylases FDH coupled qHTS against the LOPAC library (AID 1347166)
# Chain of Lysine-specific demethylase 5B (Homo sapiens) (Q9UGL1 whole entry, looked up): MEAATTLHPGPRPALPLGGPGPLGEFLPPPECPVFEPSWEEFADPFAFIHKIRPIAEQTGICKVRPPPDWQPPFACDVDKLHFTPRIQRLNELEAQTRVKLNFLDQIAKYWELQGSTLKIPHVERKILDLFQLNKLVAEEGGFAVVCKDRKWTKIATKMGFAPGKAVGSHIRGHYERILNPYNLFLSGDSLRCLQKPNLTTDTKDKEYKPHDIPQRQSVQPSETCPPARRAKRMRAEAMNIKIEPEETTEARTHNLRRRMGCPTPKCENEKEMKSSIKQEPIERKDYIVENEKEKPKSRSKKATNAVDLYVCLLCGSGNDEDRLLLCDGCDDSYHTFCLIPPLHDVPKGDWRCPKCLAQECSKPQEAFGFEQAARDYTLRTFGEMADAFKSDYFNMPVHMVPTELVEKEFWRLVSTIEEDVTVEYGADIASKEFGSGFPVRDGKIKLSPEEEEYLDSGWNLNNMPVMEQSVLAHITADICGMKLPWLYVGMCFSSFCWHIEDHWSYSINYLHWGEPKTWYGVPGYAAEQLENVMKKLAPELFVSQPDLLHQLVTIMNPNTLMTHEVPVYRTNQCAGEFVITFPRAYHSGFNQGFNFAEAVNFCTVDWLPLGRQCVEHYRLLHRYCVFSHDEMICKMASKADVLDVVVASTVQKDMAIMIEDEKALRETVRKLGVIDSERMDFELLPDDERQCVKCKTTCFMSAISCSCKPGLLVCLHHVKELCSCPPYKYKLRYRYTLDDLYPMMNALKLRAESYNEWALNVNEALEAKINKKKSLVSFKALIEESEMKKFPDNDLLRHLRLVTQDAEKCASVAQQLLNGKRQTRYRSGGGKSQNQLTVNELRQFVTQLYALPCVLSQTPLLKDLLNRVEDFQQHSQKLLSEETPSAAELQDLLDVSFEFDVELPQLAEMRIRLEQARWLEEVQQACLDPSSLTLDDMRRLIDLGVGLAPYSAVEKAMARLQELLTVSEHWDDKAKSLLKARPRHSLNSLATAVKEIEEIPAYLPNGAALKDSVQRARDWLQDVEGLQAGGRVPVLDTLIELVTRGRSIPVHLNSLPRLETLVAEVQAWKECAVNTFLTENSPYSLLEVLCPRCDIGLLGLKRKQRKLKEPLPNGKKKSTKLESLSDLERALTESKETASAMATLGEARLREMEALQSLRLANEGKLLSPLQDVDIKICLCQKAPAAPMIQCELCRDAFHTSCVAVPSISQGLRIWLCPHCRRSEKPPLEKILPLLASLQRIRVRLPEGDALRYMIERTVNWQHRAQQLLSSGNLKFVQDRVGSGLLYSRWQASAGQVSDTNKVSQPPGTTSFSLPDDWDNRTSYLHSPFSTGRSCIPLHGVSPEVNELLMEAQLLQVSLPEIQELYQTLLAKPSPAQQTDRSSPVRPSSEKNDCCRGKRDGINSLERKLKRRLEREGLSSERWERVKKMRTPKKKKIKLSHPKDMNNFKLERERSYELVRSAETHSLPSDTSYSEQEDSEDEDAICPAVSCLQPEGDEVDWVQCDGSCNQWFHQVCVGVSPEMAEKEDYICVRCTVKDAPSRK
# Summary of the method: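 KDM5BDeltaAP (200nM final) preincubated 10 min with compound, then 12.5uM H3K4Me3, 25uM a-ketoglutarate, ascorbate, Fe(II), NAD+ and FDH added; 50mM HEPES pH 7.5, 0.01% Tween-20. NADH fluorescence (340/450 nm) change over 30 min, room temperature.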
# [3] = tested on: Zika virus NS2B-NS3 protease (linked construct); assay: Primary screen NINDS Rhodamine qHTS for Zika virus inhibitors (AID 1347160); further: nearly all actives have a fitted effect of over 55% in size
# Summary of the method: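 Purified linked NS2B-NS3 protease (NS2B hydrophilic domain joined to NS3 protease by flexible linker), 25 nM in 10 mM Tris-HCl pH 8.0, 0.01% Tween 20. Compounds titrated, 15 min preincubation at room temperature; 1.5 microM Rhodamine110 substrate, FITC fluorescence change over 15 min.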
# [4] = Confirmatory screen GU Rhodamine qHTS for Zika virus inhibitors qHTS (AID 1347157); further: potency means the concentration at half of the fitted maximal effect; nearly all actives have a fitted effect of over 70% in size
# Summary of the method: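 Noncovalent NS2B hydrophilic domain/NS3 protease complex (25 nM final) in 10 mM Tris-HCl pH 8.0, 0.01% Tween 20, preincubated 15 min with compounds (up to 114 microM), then 1.5 microM Rhodamine110 substrate. Fluorescence change over 15 min fitted to 4-parameter Hill.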
# [5] = ZIKV-mCherry secondary qHTS for Zika virus inhibitors (AID 1347158); conditions: Vero cells, ZIKV-mCherry infection imaging, 48-72 h; further: potency means the concentration at half of the fitted maximal effect
# Summary of the method: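 Vero cells, 5,000/well, plated overnight at 37 °C, then compound added and infected with recombinant ZIKV-mCherry at MOI 1 for 48-72 h. PFA-fixed, Hoechst nuclear stain, high-content imaging; cells with mCherry intensity above 450 RFU scored infected, reported as percent infection.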
# [6] = Confirmatory screen NINDS Rhodamine qHTS for Zika virus inhibitors (AID 1347161); further: potency means the concentration at half of the fitted maximal effect; nearly all actives have a fitted effect of over 60% in size
# Summary of the method: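 Rhodamine110-peptide cleavage (1.5 µM substrate) by 25 nM linked NS2B-NS3 enzyme at pH 8.0 (Tris, Tween 20), after 15 min RT preincubation with compounds; 15-min fluorescence change normalized to controls and Hill-fitted.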
# [7] = tested on: Zika virus NS2B-NS3 protease (linked); assay: 384 well plate NINDS AMC confirmatory qHTS for Zika virus inhibitors (AID 1347163); conditions: Recombinant NS2B-NS3 protease, Ac-VKTGKR-AMC fluorescence; further: potency means the concentration at half of the fitted maximal effect; nearly all actives have a fitted effect of over 50% in size
# Summary of the method: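 Linked protease 5/30/60 nM final; cpds up to 1 mM final, ~15 min preinc. Substrate Ac-VKTGKR-AMC 30 microM final. RT, dark, 25 min; FI ex 355/em 460; normalized to no-enzyme/no-inhibitor ctrls.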
# [8] = tested on: Zika virus NS2B-NS3 protease (linked construct); assay: 384 well plate NINDS Rhodamine confirmatory qHTS for Zika virus inhibitors (AID 1347164);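 further: fluorescence from protease cleavage of Ac-LKRR-rhodamine 110 substrate; nearly all actives have a fitted effect of over 65% in size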; further: potency means the concentration at half of the fitted maximal effect; on activity change, negative = inhibition: top concentration of the series differs between compounds
# Summary of the method: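 Enzyme (final 5/30/60 nM) + cpd (DMSO), ~15 min; add Ac-LKRR-Rd 10 microM final; 25 min RT, dark; FI ex 485/em 538; normalized to no-enzyme, no-inhibitor ctrls; aprotinin intraplate ctrl.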
# [9] = tested on: Zika virus NS2B-NS3 protease (unlinked complex); assay: Primary screen GU Rhodamine qHTS for Zika virus inhibitors: Unlinked NS2B-NS3 protease assay (AID 1347159); further: nearly all actives have a fitted effect of over 60% in size
# Summary of the method: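 Noncovalent NS2B hydrophilic domain–NS3 protease domain complex (25 nM) preincubated 15 min at room temperature with compounds (up to 114 microM) in 10 mM Tris-HCl pH 8.0, 0.01% Tween 20; 1.5 microM Rhodamine110 substrate added, fluorescence change over 15 min fitted to Hill equation.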
smiles,measurement,setting,value
CCCN(CCC)CCc1ccc(O)c(O)c1,Potency,[1],inactive
C[N+]1(C)CCOC(O)(c2ccc(-c3ccc(C4(O)C[N+](C)(C)CCO4)cc3)cc2)C1 (centres undefined),Potency,[1],inactive
same,Potency,[2],inactive
O=c1c2ccccc2[se]n1-c1ccccc1,Potency,[1],inactive
NCCc1c[nH]c2ccc(C(N)=O)cc12,Potency,[1],inactive
N#CC(C#N)=Cc1cc(O)c(O)c(O)c1,Potency,[1],inactive
O=[N+]([O-])c1ccc2nc(N3CCNCC3)ccc2c1,Potency,[1],inactive
same,Potency,[2],inactive
Nc1ccc(CCN2CCN(c3cccc(C(F)(F)F)c3)CC2)cc1,Potency,[1],inactive
same,Potency,[2],inactive
CN1CC[C@@]2(C)c3cc(OC(=O)Nc4ccccc4)ccc3N(C)[C@@H]12,Potency,[1],inactive
COc1ccc2[nH]cc(CCN)c2c1,Potency,[1],inactive
same,Potency,[3],inactive
same,Potency,[2],inactive
CC(Cc1ccc(OCC(=O)O)cc1)NCC(O)c1cccc(Cl)c1 (centres undefined),Potency,[1],inactive
same,Potency,[2],inactive
CC(N)Cc1c[nH]c2ccc(OCc3cccs3)cc12 (centres undefined),Potency,[1],inactive
same,Potency,[2],inactive
CCCN(CCC)C1Cc2cc(OC)c(OC)cc2C1,Potency,[1],inactive
same,Potency,[2],inactive
CCNC(=O)[C@H]1O[C@@H](n2cnc3c(N)ncnc32)[C@H](O)[C@@H]1O,Potency,[1],inactive
same,Potency,[2],inactive
CCCN(CCC)CCc1c[nH]c2ccc(C(N)=O)cc12,Potency,[1],inactive
CC(=O)c1c(O)c(C)c(O)c(Cc2c(O)c3c(c(C(=O)/C=C/c4ccccc4)c2O)OC(C)(C)C=C3)c1O,Potency,[1],inactive
same,Potency,[4],5.62 µM (active)
same,Potency,[5],3.55 µM (active)
same,Potency,[6],17.8 µM (active)
same,Potency,[7],63.1 µM (active)
same,Potency,[8],31.6 µM (active)
COC(=O)N1CCN(C(=O)Cc2ccc(Cl)c(Cl)c2)C(CN2CCCC2)C1 (centres undefined),Potency,[1],inactive
same,Potency,[2],inactive
N[C@@H](Cn1oc(=O)[nH]c1=O)C(=O)O,Potency,[1],inactive
same,Potency,[2],inactive
CN1c2ccccc2C(NCCCCCCC(=O)O)c2ccc(Cl)cc2S1(=O)=O (centres undefined),Potency,[1],inactive
CC(N)Cc1c[nH]c2ccc(O)cc12 (centres undefined),Potency,[1],inactive
same,Potency,[2],inactive
NC(N)=NOCC[C@H](N)C(=O)O,Potency,[1],inactive
same,Potency,[2],inactive
CCCCCOc1cc2c(cc1-c1cc(/C=C/C(=O)O)ccc1O)C(C)(C)CCC2(C)C,Potency,[7],25.1 µM (active)
same,Potency,[8],inactive
COC1CC(OC2CCC3(C)C(=CCC4C3CCC3(C)C(C(C)OC5OC(COC6OC(CO)C(O)C(O)C6O)C(O)C(O)C5O)CCC43O)C2)OC(C)C1OC1OC(C)C(O)C(OC)C1O (centres undefined),Potency,[9],inactive
same,Potency,[3],inactive
CC1=C2C(=O)C3[C@@H](CC=C4C[C@@H](O)CC[C@@]43C)[C@@H]2CC[C@]12O[C@@H]1C[C@H](C)CN[C@H]1[C@H]2C (some centres undefined),Potency,[9],inactive
same,Potency,[3],inactive
CN1C(=O)c2ccccc2NC(=O)[C@]12O[C@@H]2c1ccccc1,Potency,[9],inactive
same,Potency,[3],inactive
C1=C2CCCN[C@H]2[C@@H]2C[C@H]1[C@H]1CCCCN1C2,Potency,[9],inactive
same,Potency,[3],inactive
Oc1ccc2c3c1O[C@H]1[C@H](N(CCCl)CCCl)CC[C@@]4(O)[C@@H](C2)N(CC2CC2)CC[C@]314,"activity change, negative = inhibition",[9],-3.74% [at 19.1 µM]
same,outcome,[3],inactive [at 10.7 µM]
C/C=C(\C)C(=O)OC1CC2C(CC=C3CC(OC4CC(OC)C(OC5CC(OC)C(OC6OC(C)C(OC7OC(CO)C(O)C(O)C7O)C(OC)C6O)C(C)O5)C(C)O4)CCC32C)C2(O)CCC(C(C)=O)C12C (centres undefined),Potency,[9],inactive
same,Potency,[3],inactive
CN1[C@H]2C[C@H](OC(=O)[C@H](CO)c3ccccc3)C[C@@H]1[C@@H](O)C2,Potency,[9],inactive
same,Potency,[3],inactive

# From PubChem BioAssay (NCATS)
